Structures are written as SMILES. Where “and” joins values, the source holds several entries; their conditions need not be identical. Equal values may be shown once. Inconclusive results are not listed. Some structures have more than one record in an assay (separate samples or runs), and their calls can disagree. Calls of active or inactive are those of the source. Unless noted, no rule for the calls is given here.

The nature of test [1]: qHTS profiling for inhibitors of Plasmodium falciparum (3D7) proliferation (AID 743322).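 Also: infected erythrocytes exposed to compound for 72 h before lysis; 100% = DMSO vehicle wells and 0% = 0.29 µM artemisinin.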 The following applies: P. falciparum 3D7 proliferation; at 28.7 µM (top of the series). The method in brief:
(§1)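 Parasite DNA was quantified by SYBR Green I fluorescence (ex 485, em 535 nm) after overnight lysis in saponin/Triton buffer at room temperature. Cultures at 0.3% parasitemia and 2.5% hematocrit were first exposed to compound for 72 h at 37 C; signals were normalised to artemisinin (0.29 uM) and vehicle wells.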

Test [2] can be described thus: qHTS profiling for inhibitors of Plasmodium falciparum (DD2) proliferation (AID 743323). As to conditions: lower = more inhibition; at 28.7 µM (top of the series). The gist of the method: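 1536-well qHTS; infected RBCs 0.3% parasitemia/2.5% Hct final; cpd 72 h 37 C 5% CO2; lysis buffer + SYBR Green I, o/n RT dark; FI 485/535; norm. to 0.29 uM artemisinin and DMSO, plate-stack corrected.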
On the technique in general: In qHTS, concentration-response curves come from the screen itself.

The nature of test [3]: qHTS profiling for inhibitors of Plasmodium falciparum (HB3) proliferation (AID 743324; active = well fitted curve in the direction sought with a large enough effect; an effect the other way counts as inactive or inconclusive;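 also: 100% = DMSO vehicle wells and 0% = artemisinin-treated control wells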). As to conditions: Plasmodium falciparum HB3 blood-stage proliferation; at 28.7 µM (top of the series). The gist of the method:
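SYBR Green fluorescence (485 ex/535 em) of lysed cultures, incubated overnight at room temperature in the dark, quantifies parasite DNA. Infected erythrocytes at 0.3% parasitemia and 2.5% hematocrit were exposed 72 h; values normalized to DMSO and 0.29 uM artemisinin controls.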

Test [4] is described as follows: qHTS profiling of the MIPE4 collection as inhibitors of Plasmodium falciparum (3D7) proliferation (AID 743344).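 Also: scaled between DMSO vehicle wells and 0.29 µM artemisinin as full inhibition.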 As to conditions: P. falciparum 3D7 in erythrocytes, SYBR Green DNA fluorescence, 72 h; at 28.5 µM (top of the series) unless noted. The method in brief:
as §1

A short description of test [5]: qHTS profiling of the MIPE4 collection as inhibitors of Plasmodium falciparum (DD2) proliferation (AID 743345). The following applies: P. falciparum Dd2 in erythrocytes, SYBR Green DNA, 72 h; at 28.5 µM (top of the series) unless noted. The gist of the method:
as §1

A short description of test [6]: qHTS profiling of the MIPE4 collection as inhibitors of Plasmodium falciparum (DD2) proliferation (Rep 2) (AID 743346). The following applies: P. falciparum Dd2 in erythrocytes, SYBR Green DNA, 72 h; at 28.5 µM (top of the series) unless noted. The gist of the method:
as §1

The nature of test [7]: High-throughput drug toxicity screening in the BPDCN cell line Gen2.2 (AID 1224824).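 Also: cells exposed to compounds for 48 h before reading; 100% = DMSO and 0% = bortezomib.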 The following applies: Gen2.2 BPDCN cells; at 45.8 µM (top of the series) unless noted. The gist of the method: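 Readout is ATP luminescence from Gen2.2 cells after two days of drug exposure in serum-containing medium at 37 °C. Values express percent activity, with vehicle defining full signal and 9.2 uM bortezomib defining zero.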

Test [8] can be described thus: qHTS assay for cell viability of HEK293 cells (AID 743288; active = well fitted curve in the direction sought with a large enough effect; an effect the other way counts as inactive or inconclusive; also: nearly all actives have a fitted effect of over 50% in size; also: potency is read from the fitted curve at half-maximal effect; as to max response: % is scaled to controls: 0 for no effect and ±100 for the full control effect). As to conditions: ATP luminescence (CellTiter-Glo), 18 h; max response: stronger effect = lower value. The method in brief:
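HEK293, 18 h, 37 C, ATP luminescence. Cells at 2,000/well were allowed at least 5 h to settle before dosing; CellTiter-Glo developed 30 min at RT.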

Test [9] in a line: qHTS assay for cell viability of the p53RE-bla HCT-116 cell line (AID 743292; active = well fitted curve in the direction sought with a large enough effect; an effect the other way counts as inactive or inconclusive; also: nearly all actives have a fitted effect of over 55% in size; also: potency is read from the fitted curve at half-maximal effect). The gist of the method:
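Intracellular ATP of p53RE-bla HCT-116 cells measured by luciferase luminescence following 16 h compound incubation at 37 C; DMSO-only wells served as vehicle controls.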

A short description of test [10]: qHTS profiling of the MIPE4 collection as inhibitors of Plasmodium falciparum (HB3) proliferation (AID 743347).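 Also: plate controls were DMSO vehicle wells for no effect and artemisinin wells for full effect.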 The following applies: P. falciparum HB3 in erythrocytes, SYBR Green DNA, 72 h; at 28.5 µM (top of the series) unless noted. The gist of the method: as §1

As for `CCCCS(=N)(=O)CCC(N)C(=O)O` (stereo not given), in [1], the remaining parasite growth % (stronger effect = lower value) turned out to be 88.1%. Also, the activity, percent of control in [2] worked out at 31.7%. In test [3], the remaining proliferation (% of control), lower = more inhibition was 88%. This molecule yielded a parasite growth, % of DMSO control in test [4] of 102%. The parasite growth remaining, % of DMSO control (lower = more inhibition) in test [5] was 94.1%. In [6], the parasite growth, % of control (lower = inhibition) is 193%. For the same molecule, the cell viability, % of control (lower = more cytotoxic) in [7] was 17.3%.

Take `O=NN(CCCl)C(=O)NC1CCCCC1`: the cell viability, % of control (lower = more cytotoxic) in test [7] turned out to be 110%.

Consider `NC(N)=NC(N)=NCCc1ccccc1`, for which, in test [8], the max response is -5.89% (inactive) and -15.7% (inactive). The Potency entry in test [9] is “inactive”. Also, in test [5], the parasite growth remaining, % of DMSO control (lower = more inhibition) was determined as 38.8%. In addition, the parasite growth, % of control (lower = inhibition) in test [6] was 47%. In test [10], this molecule had a growth, % of control of 50.7%. The cell viability, % of control (lower = more cytotoxic) in test [7] stood at 88%.

As for `CC[C@H](C)C(=O)O[C@H]1C[C@@H](C)C=C2C=C[C@H](C)[C@H](CC[C@@H]3C[C@@H](O)CC(=O)O3)[C@H]21`, the max response in test [8] is -9.34% (inactive). For the same molecule, the Potency entry in test [9] is “inactive”. Further, the parasite growth remaining, % of DMSO control (lower = more inhibition) in test [5] worked out at 103%. In addition, in [6], the parasite growth, % of control (lower = inhibition) worked out at 83.7%. Further, the growth, % of control in test [10] is 85.6%. Moreover, the cell viability, % of control (lower = more cytotoxic) in test [7] stood at 8.11%.

On to `Clc1ccccc1CN1CCc2sccc2C1`, for which the cell viability, % of control (lower = more cytotoxic) in test [7] was 91.7%.

For `CCn1cc(C(=O)O)c(=O)c2cc(F)c(N3CCNCC3)cc21`, the cell viability, % of control (lower = more cytotoxic) in test [7] amounted to 113%.

As for `CC(=O)[C@H]1CC[C@H]2[C@@H]3CCC4=CC(=O)CC[C@]4(C)[C@H]3CC[C@]12C`, in test [8], the Potency is 44.7 µM (active) and the max response is -28% (inactive). For the same molecule, the Potency result in [9] was “inactive”. Further, the cell viability, % of control (lower = more cytotoxic) in test [7] is 83%.

`Cc1nnc(NS(=O)(=O)c2ccc(N)cc2)s1`: in test [8], the max response was 0.46% (inactive). The Potency result in test [9] was “inactive”. In addition, in test [5], the parasite growth remaining, % of DMSO control (lower = more inhibition) came out at 17.6%. In test [6], the parasite growth, % of control (lower = inhibition) stood at 8.26%. The growth, % of control in [10] was found to be 38.9%. Besides, the cell viability, % of control (lower = more cytotoxic) in test [7] was 114%.

As for `CC1=NN(c2ccccc2)C(=O)C1`, the max response in test [8] is -6.75% (inactive) and -3.56% (inactive). The Potency result in [9] is “inactive”. In addition, in test [5], the parasite growth remaining, % of DMSO control (lower = more inhibition) turned out to be 94.6%. Besides, the parasite growth, % of control (lower = inhibition) in [6] stood at 86.2%. The molecule also had a growth, % of control in test [10] of 103%. In addition, the cell viability, % of control (lower = more cytotoxic) in test [7] was 112%.

Take `Cc1ncc([N+](=O)[O-])n1CCO`: the max response in test [8] was -4.68% (inactive). In test [9], the Potency entry is “inactive”. This molecule showed a parasite growth, % of DMSO control in [4] of 88.2%. Besides, the parasite growth remaining, % of DMSO control (lower = more inhibition) in test [5] came out at 101%. The parasite growth, % of control (lower = inhibition) in test [6] stood at 96.3%. Besides, in [7], the cell viability, % of control (lower = more cytotoxic) was determined as 180%.

As for `CN(C)c1ccc(C(=C2C=CC(=[N+](C)C)C=C2)c2ccc(N(C)C)cc2)cc1`, the Potency in [8] was 14.1 µM (active) and 11.2 µM (active); in test [9], 25.1 µM (active) and 35.5 µM (active). The molecule further showed a parasite growth, % of DMSO control in test [4] of 2.71%. Further, in [5], the parasite growth remaining, % of DMSO control (lower = more inhibition) came to 5.08%. Besides, the parasite growth, % of control (lower = inhibition) in test [6] amounted to 6.31%. The growth, % of control in test [10] came to 2.46%. Also, the cell viability, % of control (lower = more cytotoxic) in test [7] came to 1.19%.

As to `O=C(O)c1cn(C2CC2)c2cc(N3CCNCC3)c(F)cc2c1=O`, the remaining parasite growth % (stronger effect = lower value) in test [1] stood at 95%. In test [2], this molecule returned an activity, percent of control of 90.7%. In test [3], the remaining proliferation (% of control), lower = more inhibition came to 92.1%. Besides, the parasite growth remaining, % of DMSO control (lower = more inhibition) in test [5] worked out at 85.5%. Also, in test [6], the parasite growth, % of control (lower = inhibition) was determined as 67.8%. In test [10], this molecule had a growth, % of control of 76.4%. Besides, in [7], the cell viability, % of control (lower = more cytotoxic) stood at 138%.

Consider `Nc1nc(N)c2nc(CNc3ccc(C(=O)NC(CCC(=O)O)C(=O)O)cc3)cnc2n1` (stereo not given), for which the Potency in [9] is 89.1 nM (active). In test [4], this molecule had a parasite growth, % of DMSO control of 25%. The parasite growth remaining, % of DMSO control (lower = more inhibition) in [5] is 7.65%. For the same molecule, in test [6], the parasite growth, % of control (lower = inhibition) was 21%. Besides, the growth, % of control in [10] was found to be 23.4%. Further, in test [7], the cell viability, % of control (lower = more cytotoxic) stood at 23.1%.

On to `O=S(=O)(c1cccc2cnccc12)N1CCCNCC1`, for which the cell viability, % of control (lower = more cytotoxic) in test [7] turned out to be 21.4%.

(Values after PubChem BioAssay (NCATS).)
